Hit rate of the full screen: of about 5,500 compounds, about 2,000 (36%) were called active. Roughly 18% stayed inconclusive and do not appear here. Cut-off read from the data, not from the text of the source: active = normalized growth mostly below about 0.91 (no sharp cut-off); inconclusive = no clear call, values can overlap the other calls; inactive = mostly above about 0.92. Some of the results follow.
Assay: chemical genetic growth profiling, strain panel (AID 1159580);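 note: tested at 20 µM; growth read once vehicle control cultures reached saturation at 30 °C; 1 = growth at the plate median or of vehicle wells; lower values mean less growth of the strain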
Settings: growth OD

Measured: normalized growth

Cc1cc(/C=C/c2ccc3cc(N(C)C)ccc3[n+]2C)c(C)n1-c1ccccc1
inactive: S. cerevisiae deletion strains, locus YJR066W, strain TOR1, hits give low values 0.948 | S. cerevisiae deletion strains, locus YKL068W, hits give low values 1.03 | S. cerevisiae deletion strains, locus YKL085W, strain MDH1 (second series), hits give low values 1.03 | S. cerevisiae deletion strains, locus YKL085W, strain MDH1, hits give low values 1.03 | S. cerevisiae deletion strains, locus YKR001C, strain vps1, hits give low values 0.987 | S. cerevisiae deletion strains, locus YKR026C, strain gcn3, hits give low values 1.01 | S. cerevisiae deletion strains, locus YKR091W, strain srl3, hits give low values 1.02 | S. cerevisiae deletion strains, locus YLL001W, strain dnm1, hits give low values 0.934 | S. cerevisiae deletion strains, locus YLL041C, strain sdh2, hits give low values 1.03 | S. cerevisiae deletion strains, locus YLR039C, strain RIC1, hits give low values 0.703 | S. cerevisiae deletion strains, locus YLR102C, strain apc9, hits give low values 1.01 | S. cerevisiae deletion strains, locus YLR113W, strain HOG1, hits give low values 1.02 | S. cerevisiae deletion strains, locus YLR258W, strain gsy2, hits give low values 0.986 | S. cerevisiae deletion strains, locus YLR262C, strain YPT6, hits give low values 0.776 | S. cerevisiae deletion strains, locus YLR268W, strain sec22, hits give low values 0.919 | S. cerevisiae deletion strains, locus YLR330W, strain CHS5, hits give low values 1 | S. cerevisiae deletion strains, locus YLR357W, strain rsc2, hits give low values 1.09 | S. cerevisiae deletion strains, locus YLR370C, strain arc18, hits give low values 0.986 | S. cerevisiae deletion strains, locus YLR371W, strain rom2, hits give low values 1.02 | S. cerevisiae deletion strains, locus YLR384C, strain iki3, hits give low values 1 | S. cerevisiae deletion strains, locus YML032C, strain rad52, hits give low values 0.947 | S. cerevisiae deletion strains, locus YML120C, strain ndi1, hits give low values 0.93 | S. cerevisiae deletion strains, locus YML124C, strain tub3, hits give low values 1.02 | S. cerevisiae deletion strains, locus YMR078C, strain ctf18, hits give low values 1.02 | S. cerevisiae deletion strains, locus YMR205C, strain PFK2, hits give low values 1.04 | S. cerevisiae deletion strains, locus YMR223W, strain ubp8, hits give low values 0.949 | S. cerevisiae deletion strains, locus YMR231W, strain pep5, hits give low values 1.01 | S. cerevisiae deletion strains, locus YNL183C, strain NPR1, hits give low values 0.962 | S. cerevisiae deletion strains, locus YNL250W, strain rad50, hits give low values 1.02 | S. cerevisiae deletion strains, locus YNL271C, strain bni1, hits give low values 1.02 | S. cerevisiae deletion strains, locus YNL298W, strain CLA4, hits give low values 1.01 | S. cerevisiae deletion strains, locus YNL322C, strain KRE1 (second series), hits give low values 1.01 | S. cerevisiae deletion strains, locus YNR049C, strain mso1, hits give low values 1.01 | S. cerevisiae deletion strains, locus YOL012C, strain htz1 0.461 | S. cerevisiae deletion strains, locus YOL147C, strain pex11, hits give low values 0.999 | S. cerevisiae deletion strains, locus YOR001W, strain rrp6, hits give low values 0.954 | S. cerevisiae deletion strains, locus YOR061W, strain CKA2, hits give low values 0.909 | S. cerevisiae deletion strains, locus YOR069W, strain VPS5, hits give low values 0.995 | S. cerevisiae deletion strains, locus YOR136W, strain idh2, hits give low values 0.997 | S. cerevisiae deletion strains, locus YOR144C, strain elg1, hits give low values 1 | S. cerevisiae deletion strains, locus YOR184W, strain ser1, hits give low values 0.928 | S. cerevisiae deletion strains, locus YOR231W, strain MKK1, hits give low values 1.01 | S. cerevisiae deletion strains, locus YOR290C, strain snf2, hits give low values 0.947 | S. cerevisiae deletion strains, locus YOR316C, strain cot1, hits give low values 1.01 | S. cerevisiae deletion strains, locus YPL078C, strain atp4, hits give low values 0.96 | S. cerevisiae deletion strains, locus YPL240C, strain hsp82, hits give low values 1.01 | S. cerevisiae deletion strains, locus YPL256C, strain CLN2, hits give low values 1.02 | S. cerevisiae deletion strains, locus YPR119W, strain clb2, hits give low values 1.01 | S. cerevisiae deletion strains, locus YPR141C, strain kar3, hits give low values 1.04 | S. cerevisiae deletion strains, locus YPR163C, strain tif3, hits give low values 1.01 | S. cerevisiae deletion strains, locus YPR167C, strain met16, hits give low values 0.989
active: S. cerevisiae deletion strains, locus YKL160W, strain elf1, hits give low values 0.829 | S. cerevisiae deletion strains, locus YKL190W, strain CNB1, hits give low values 0.692 | S. cerevisiae deletion strains, locus YLL026W, hits give low values 0.926 | S. cerevisiae deletion strains, locus YLR027C, strain aat2, hits give low values 0.909 | S. cerevisiae deletion strains, locus YLR058C, strain SHM2, hits give low values 0.887 | S. cerevisiae deletion strains, locus YLR221C, strain rsa3, hits give low values 0.905 | S. cerevisiae deletion strains, locus YLR262C, strain YPT6 (second series), hits give low values 0.717 | S. cerevisiae deletion strains, locus YLR320W, strain mms22, hits give low values 0.797 | S. cerevisiae deletion strains, locus YLR342W, strain FKS1 (second series), hits give low values 0.774 | S. cerevisiae deletion strains, locus YLR342W, strain FKS1, hits give low values 0.832 | S. cerevisiae deletion strains, locus YLR418C, strain cdc73, hits give low values 0.385 | S. cerevisiae deletion strains, locus YML016C, strain PPZ1, hits give low values 0.906 | S. cerevisiae deletion strains, locus YMR058W, strain fet3, hits give low values 0.863 | S. cerevisiae deletion strains, locus YMR125W, strain sto1, hits give low values 0.819 | S. cerevisiae deletion strains, locus YMR129W, hits give low values 0.874 | S. cerevisiae deletion strains, locus YMR307W, strain GAS1, hits give low values 0.583 | S. cerevisiae deletion strains, locus YNL067W, strain RPL9B, hits give low values 0.842 | S. cerevisiae deletion strains, locus YNL071W, strain lat1, hits give low values 0.762 | S. cerevisiae deletion strains, locus YNL128W, strain TEP1, hits give low values 0.202 | S. cerevisiae deletion strains, locus YNL153C, strain GIM3, hits give low values 0.709 | S. cerevisiae deletion strains, locus YNL209W, strain ssb2, hits give low values 0.848 | S. cerevisiae deletion strains, locus YNL233W, strain BNI4, hits give low values 0.749 | S. cerevisiae deletion strains, locus YNL248C, strain rpa49, hits give low values 0.714 | S. cerevisiae deletion strains, locus YNL307C, strain MCK1, hits give low values 0.863 | S. cerevisiae deletion strains, locus YNL322C, strain KRE1, hits give low values 0.686 | S. cerevisiae deletion strains, locus YNR052C, strain pop2, hits give low values 0.731 | S. cerevisiae deletion strains, locus YOL006C, strain TOP1, hits give low values 0.382 | S. cerevisiae deletion strains, locus YOR070C, strain gyp1, hits give low values 0.91 | S. cerevisiae deletion strains, locus YOR080W, strain dia2, hits give low values 0.892 | S. cerevisiae deletion strains, locus YOR083W, strain WHI5, hits give low values 0.804 | S. cerevisiae deletion strains, locus YOR106W, strain vam3, hits give low values 0.754 | S. cerevisiae deletion strains, locus YOR265W, strain rbl2, hits give low values 0.92 | S. cerevisiae deletion strains, locus YOR270C, strain vph1, hits give low values 0.728 | S. cerevisiae deletion strains, locus YPL051W, strain arl3, hits give low values 0.914 | S. cerevisiae deletion strains, locus YPL106C, strain sse1, hits give low values 0.468 | S. cerevisiae deletion strains, strain wtn01, hits give low values 0.775 | S. cerevisiae strains, strain wild type, hits give low values 0.484

Reference: PubChem BioAssay AID1159580 (chemical genetic matrix, 2015)
